Shown is part of a subset that was picked to be rich in hits.
Pf apPOL block: Pf-apPOL DNA polymerase inhibition; inhibition, % at 10 µM; 210,000 tested, 0.25% active; AID 1794808; Recombinant Pf-apPOL, molecular beacon fluorescence, 1.5 h
mHTT CaM bind: mHTT-calmodulin interaction abrogation. P42858. inhibition, % at 15 µM. 190,000 tested, 3.6% active. AlphaScreen His-mHTT/GST-CaM binding, luminescence
Numbers stand for hits; 0 = inactive; - = not tested or not shown; + = active, no number; ! = not active in a repeat. No stated cut-off is given here; in the data, active means inhibition above about 50%; inactive means the rest.

SMILES	Pf apPOL block	mHTT CaM bind
COCC(=O)N1CCc2c(c(C(=O)NCc3ccc(F)cc3)nn2C)C1	0	0
Cn1c(C(=O)NC2CC2)cc2c1CCN(Cc1ccc(F)cc1)C2	0	0
Clc1ccc(OCc2noc(-c3ccsc3)n2)cc1	0	-
Cn1cc(Cl)c(C(=O)N2CCCC2c2ccc(F)cc2)n1 (stereo unspecified)	0	0
c1cnc(SCc2ccc3nsnc3c2)nc1	-	0
Cc1ccc2c(c1)NC(=O)C(C(=O)N1CCCCCC1)O2 (stereo unspecified)	0	0
CCN(CC)c1ccc2cc(C(N)=O)c(=Nc3ccccc3C)oc2c1	0	54.0
COc1ccccc1-c1cc(-c2cc(Cl)ccc2O)n[nH]1	0	0
COc1cc(C=C2SC(=S)N(c3ccc(O)c(C(=O)O)c3)C2=O)cc(OC)c1OC	0	66
c1ccc2c3c([nH]c2c1)-c1nonc1CC3	93!	0
O=C(c1ccc2c(c1)OCO2)N1CCc2c(nc3cc(-c4ccccc4)[nH]n3c2=O)C1	0	0
COC(=O)C12CC3CC(CC(NC(=O)C4CCC4)(C3)C1)C2	0	0
COc1ccc(-c2c(C)[nH]n3c(=O)cc(-c4ccccc4)nc23)cc1	0	73.0
COc1ccc(C2=C/C(=C3/c4ccccc4-c4ncccc43)C(=O)O2)c(OC)c1	0	0
Cc1c(Cl)cccc1S(=O)(=O)N1CCCC(C)(C(=O)NCc2ccccc2)C1 (stereo unspecified)	0	65
O=[N+]([O-])c1ccc(C2Nc3ccc(F)cc3C3C=CCC32)cc1 (stereo unspecified)	0	91
CC[C@H]1c2[nH]c3ccc(C(C)C)cc3c2[C@@H]2CCN3C(=O)CCC[C@H]1[C@H]23	0	71
COc1ccc(C(=O)N2CCC3(C2)NCc2ccccc2NC3=NC(C)(C)C)cc1OC (stereo unspecified)	0	0
COc1cc(OC)c2ccc(=O)oc2c1C(CCN1CCOCC1)c1ccc2c(c1)OCO2 (stereo unspecified)	0	0
COc1ccc(-c2nnc(C)c(N3CCC(C)CC3)n2)cc1	0	0
CCCn1ccc2sc(C)c(C(=O)N3CCCC3)c2c1=O	0	0
COc1cccc(C2Nc3ccccc3NC3=C2C(=O)CC(c2ccccc2)C3)c1OC (stereo unspecified)	0	0
Cc1nc2ncccn2c1-c1csc(N)n1	-	0
CN(C)C(=O)CCC1CCN(c2cc(NC3CC3)ncn2)CC1	0	0
CCN1C(=O)NC(=O)/C(=C/c2cn(CCOc3ccccc3C)c3ccccc23)C1=O	0	61
SMILES	Pf apPOL block	mHTT CaM bind
CC1=C(C(N)=O)C(c2ccc(O)cc2)n2nc(SCc3ccccc3Cl)nc2N1 (stereo unspecified)	0	0
Cc1ccc(Oc2nccnc2N2CCCC(C(=O)NCc3cccc(Cl)c3)C2)cc1 (stereo unspecified)	0	0
Cc1ccc(C)c(NC(=O)Cn2c(N3CCCCC3)nc(C)cc2=O)c1	0	0
CCCN(CCC)c1ccc(-c2nc(-c3ccccc3)no2)cn1	0	0
O=C(c1nc2nc(-c3ccccc3)cc(C(F)(F)F)n2n1)N1CCN(Cc2ccccc2)CC1	0	0
Cc1nnc2ccc(-c3cccc(NC(=O)c4cc(Br)ccc4Cl)c3)nn12	0	56.9
CCc1nnc(NC(=O)c2ccc(Cl)cc2[N+](=O)[O-])s1	0	0
COc1ccc(/C=c2\sc3n(c2=O)CN(c2cccc(Br)c2)CN=3)cc1OC	0	0
COc1ccc(CCNC(=O)CCN2N=C(c3ccccc3)CCC2=O)cc1OC	0	0
O=C(Nc1cccc(C(F)(F)F)c1)N1CC2CCCN2c2ccccc21 (stereo unspecified)	0	80.8
CCOC(=O)CCSCC(=O)N1N=C(c2cccs2)CC1c1ccc(C)cc1 (stereo unspecified)	0	52
CC(C)N1CCC(CC(=O)N2CCCC3(C2)Nc2ccccc2NC3=NC(C)(C)C)CC1 (stereo unspecified)	0	0
CS(=O)(=O)N1CCCC(C(=O)Nc2nnc(-c3ccno3)o2)C1 (stereo unspecified)	0	50
CN(C)C1=C(Nc2cccc(Cl)c2)C(=O)c2ccccc2C1=O	0	57
CC(=O)Nc1ccc(OCC(O)CN2CCN(S(=O)(=O)c3ccccc3)CC2)cc1 (stereo unspecified)	0	0
O=C(NCc1ccc(F)cc1)c1ccc(N2CCN(c3ccccn3)CC2)c([N+](=O)[O-])c1	0	59
CCN(CC)S(=O)(=O)c1cc(C(=O)Nc2cc(C)on2)ccc1Br	0	0
Cn1ncc(N2CCCC(C(=O)NCc3cccs3)C2)cc1=O (stereo unspecified)	0	0
COc1ccc(/C=C(\C#N)c2nn(CCO)c(N)c2C#N)c(OC)c1	0	0
COc1ccc(OC)c(Nc2nc(-c3sc(N)nc3C)cs2)c1	0	80.7
O=C(Nc1ncccc1O)c1c(O)c2cccc3c2n(c1=O)CC3	0	52.0
COc1cccc(C2C(C#N)=C(N)OC3=C2C(=O)CCC3)c1 (stereo unspecified)	0	0
COc1cccc(-c2nc(C3CCN(C(=O)c4cccc(C)c4)CC3)no2)c1	0	0
COc1cc(O)c(C(CC(=O)N2CCN(c3ccccc3)CC2)c2ccc(N(C)C)cc2)c(OC)c1 (stereo unspecified)	0	73.7
COc1ccc(N2CCN(Cc3ccc(F)cc3)C(C)C2=O)c(OC)c1 (stereo unspecified)	0	0
SMILES	Pf apPOL block	mHTT CaM bind
CC1(C(=O)O)COC(c2ccc([N+](=O)[O-])cc2)OC1 (stereo unspecified)	0	0
Cc1nc(-c2ccc(-c3noc(COc4ccc(Cl)cc4)n3)cc2)cs1	0	0
Cn1c(C(=O)N2CCC(N3CCCCC3)CC2)cc2c1CCN(Cc1ccccc1)C2	0	0
O=C1CC(c2ccc(OC3OC(CO)C(O)C(O)C3O)cc2)Oc2cc(O)ccc21 (stereo unspecified)	0	-
c1ccc2nc(-c3nc4ccccc4[nH]3)ccc2c1	0	0
Cc1ccc(C2CC(c3ccccc3F)=NN2C(=O)CN2CCOCC2)c(C)c1 (stereo unspecified)	0	83
N#CC1=C(N)SC(N)=C(C#N)C1c1ccncc1	-	0
Cc1ccc(NS(=O)(=O)c2ccc3c4c(cccc24)C(=O)N3)c(C)c1	0	0
COc1cccc(CN2CCc3nc(Nc4ccc5c(c4)OCO5)ncc3C2)c1	0	84
COc1ccc(-c2csc(=Nc3ccccc3)n2CCCN(C)C)cc1	0	0
O=c1[nH]c2ccc(Cl)cc2c(-c2ccccc2)c1C1=NOC(c2ccc(F)cc2)C1 (stereo unspecified)	0	100.0
Cc1ccc(-c2cn(CC(=O)Nc3ccccc3)c(=O)o2)cc1	0	0
Cc1ccc(-n2c3c(cc(C(=O)NCc4ccc5c(c4)OCO5)c2=O)C(=O)CC(C)(C)C3)cc1	0	0
COc1ccc(C=C2Oc3c(ccc4c3CN(Cc3ccccn3)CO4)C2=O)cc1OC	0	0
Cc1ccc2ccc(C(Nc3ccccn3)c3ccccc3C)c(O)c2n1 (stereo unspecified)	0	68
Cc1nnc(SCc2csc(N)n2)n1C	-	0
O=C(NCc1cc(-c2ccco2)on1)c1cccs1	0	0
